{"source": "PubChem BioAssay AID598", "about": "(SRMLSC, 2007)", "note": "Screen size: about 85,000 compounds; about 5,100 (6%) were called active. Only a selection was taken, and actives are over-represented in it overall. A number with no mark means an inactive call.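 How the source made its calls: active means viability at or below 40%; inactive means viability above 40%.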", "data": [{"assay": "proliferation blockers of H69AR lung cancer cells, primary screen, cell-based, human, 86K library (AID 598);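 further: multidrug resistant small cell line overexpressing MRP-1 efflux transporter; 100% = mean luminescence of untreated control wells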", "conditions": "H69AR lung tumor viability, ATP luminescence, 72 h; at 10 µM; hits give low values", "values": [{"smiles": "CC(=O)Nc1ccc(NC(=O)CSCc2cnn(-c3ccccc3)c2-n2cccc2)cc1", "viability": "87.6%"}, {"smiles": "Cn1cnc([N+](=O)[O-])c1Nc1ccccc1O", "viability": "100%"}, {"smiles": "CCOc1ccc(Cn2nnc(C(=O)Nc3ccc(OC)cc3OC)c2N)cc1", "viability": "76.9%"}, {"smiles": "Cc1cccc(NC(=O)CN2CCCN(S(=O)(=O)c3ccc(Br)s3)CC2)c1", "viability": "35.9% (active)"}, {"smiles": "Cn1c(Cc2cccc3ccccc23)nnc1SCC(=O)N1CCN(c2cccc(Cl)c2)CC1", "viability": "38.5% (active)"}, {"smiles": "Cn1c(Cn2nnc3ccccc32)nnc1SCC(=O)c1ccccc1F", "viability": "79.3%"}, {"smiles": "O=C(NCCCN1CCCCC1)c1ccc2c(c1)NC(=O)C(N1CCOCC1)S2", "note": "(centres undefined)", "viability": "98.8%"}, {"smiles": "CCCOc1ccccc1C1CC(=O)Nc2cc3c(cc21)OCO3", "note": "(centres undefined)", "viability": "25.9% (active)"}, {"smiles": "CN1CCN(CCCNC(=O)c2cc3c(=O)oc4ccccc4c3s2)CC1", "viability": "87.3%"}, {"smiles": "Cc1nc(NC(=O)C2CCCCC2)sc1C", "viability": "91.5%"}, {"smiles": "O=C(NCc1ccc(Cl)c(Cl)c1)c1cccnc1", "viability": "94.2%"}, {"smiles": "Cc1c(Nc2nc3ccccc3nc2NS(=O)(=O)c2cccs2)c(=O)n(-c2ccccc2)n1C", "viability": "85.5%"}, {"smiles": "COc1cc(C(=O)Nc2nccs2)cc(OC)c1OC", "viability": "84.2%"}, {"smiles": "CSc1ncccc1C(=O)OCC(=O)N1CCOCC1", "viability": "96%"}, {"smiles": "N#Cc1c2c(c(N3CCN(CCO)CC3)n3c1nc1ccccc13)CCCC2", "viability": "85.5%"}, {"smiles": "Cc1ccc(NC(=O)CSCC(=O)N2CCOCC2)cc1", "viability": "93.9%"}, {"smiles": "C=CCn1c(SCC(=O)NCc2ccccc2)nnc1-c1cc(Br)ccc1O", "viability": "87.8%"}, {"smiles": "CCOc1ccc2[nH]c(=O)c(CN(Cc3nnnn3CCc3ccccc3)CC3CCCO3)cc2c1", "note": "(centres undefined)", "viability": "85.5%"}, {"smiles": "O=C(c1cc2c(s1)CCC2)N1CCN(c2ccccc2)CC1", "viability": "39.4% (active)"}, {"smiles": "CCCNC(=O)N1CCN(C(=O)NCCC)CC1", "viability": "104%"}, {"smiles": "O=C(O)CSc1nccn1-c1cccc(Cl)c1", "viability": "88.9%"}, {"smiles": "COc1ccc(C)cc1S(=O)(=O)Nc1cccc(Cl)c1Cl", "viability": "97.3%"}, {"smiles": "CCOCN(C(=O)Cn1c(C(C)O)nc2ccccc21)c1c(C)cccc1CC", "note": "(centres undefined)", "viability": "62.8%"}, {"smiles": "Cc1nnc(SCC(=O)NCc2cccs2)[nH]c1=O", "viability": "91.8%"}, {"smiles": "COc1ccc(-c2ccc(-c3noc(-c4ccncc4)n3)c(OC)n2)cc1", "viability": "93.4%"}, {"smiles": "Cc1cccc(Nc2ccccc2C(=O)NCc2ccco2)c1C", "viability": "15.7% (active)"}, {"smiles": "CCCNC(=O)c1ccccc1NC(=O)CSCc1ccc(OC)cc1", "viability": "83.9%"}, {"smiles": "COCc1[nH][nH]c(=O)c1C=Nc1ccc(F)cc1F", "viability": "96.8%"}, {"smiles": "Cc1nnc(SCC(=O)NC(=O)NC2CCCC2)n1N", "viability": "109%"}, {"smiles": "CCOC(=O)c1cc2cc(-c3c(C(=O)OCC)oc4cc(O)cc(O)c4c3=O)ccc2o1", "viability": "16.6% (active)"}, {"smiles": "COc1ccccc1NC(=O)CC(NCCN(C)C)C(=O)O", "note": "(centres undefined)", "viability": "99.1%"}, {"smiles": "CCN1CC=C2C(C#N)=C(N)C(C#N)(C#N)[C@H](c3ccoc3)[C@H]2C1", "viability": "84.8%"}, {"smiles": "O=C(Cn1cnc2c(cnn2-c2ccccc2)c1=O)NCc1ccccc1", "viability": "30.8% (active)"}, {"smiles": "Cc1cccc(C2c3c(n(C)c(=O)n(C)c3=O)N=C3c4ccccc4C(=O)C32)c1", "note": "(centres undefined)", "viability": "4.39% (active)"}, {"smiles": "COc1ccc(-c2nn(-c3ccccc3)cc2C(=O)Nc2nc(CC(C)=O)ns2)cc1", "viability": "86.5%"}, {"smiles": "CCOC(=O)c1sc(NC(=O)c2ccncc2)nc1C", "viability": "96.2%"}, {"smiles": "CCOC(=O)c1sc(C)c2c1NC(C)(c1cccc3ccccc13)NC2=O", "note": "(centres undefined)", "viability": "103%"}, {"smiles": "COc1ccc(C(=O)Nc2ccc(CN3CCOCC3)cc2)cc1", "viability": "98.4%"}, {"smiles": "O=C(OC1CCOC1=O)c1ccc(-c2nc3ccccc3s2)s1", "note": "(centres undefined)", "viability": "92.7%"}, {"smiles": "C1=C(CCNc2ncnc3c2cnn3-c2ccccc2)CCCC1", "viability": "77%"}, {"smiles": "CC1CCc2sc3nc(N4CCN(CCO)CC4)n4ncnc4c3c2C1", "note": "(centres undefined)", "viability": "33.1% (active)"}, {"smiles": "CCOC(=O)N1CC=C2C(C#N)=C(N)C(C#N)(C#N)[C@H](c3cccs3)[C@H]2C1", "viability": "61.6%"}, {"smiles": "O=S(=O)(NCC1OCCc2ccccc21)c1ccccc1", "note": "(centres undefined)", "viability": "87.1%"}, {"smiles": "CSc1nc(C)cc(SC(C(C)=O)C(=O)Nc2ccccc2)n1", "note": "(centres undefined)", "viability": "100%"}, {"smiles": "S=C1NC(c2ccccc2)=NCN1c1ccc(Br)cc1", "viability": "88.9%"}, {"smiles": "c1ccc(-c2noc(-c3cccs3)n2)nc1", "viability": "70.6%"}, {"smiles": "CC(C)Cn1cnc2c1c(=O)n(CC(O)c1ccccc1)c(=O)n2CC(C)C", "note": "(centres undefined)", "viability": "28% (active)"}, {"smiles": "CC(=O)c1cccc(NC(=O)C2CCCN2S(=O)(=O)c2cccc3nsnc23)c1", "note": "(centres undefined)", "viability": "88.1%"}, {"smiles": "CC(C)Oc1ccc(Oc2ccc(C(F)(F)F)cn2)cc1", "viability": "98.7%"}, {"smiles": "CC(C)CCNC(=O)CC1C(=O)N(Cc2ccccc2)C(C)c2nc3ccccc3n21", "note": "(centres undefined)", "viability": "102%"}, {"smiles": "CCOC(=O)C(C)Sc1nc2ccccc2c(=O)n1CC1CCCCC1", "note": "(centres undefined)", "viability": "82.4%"}, {"smiles": "CCN(c1ccccc1)S(=O)(=O)c1ccc(N)cc1", "viability": "89.9%"}, {"smiles": "COc1c(F)c(F)c(C(=O)O)c(Nc2ccccc2C)c1F", "viability": "98.5%"}, {"smiles": "N=c1n(Cc2ccc(Cl)cc2)c2ccccc2n1CC(O)c1ccco1", "note": "(centres undefined)", "viability": "14.7% (active)"}, {"smiles": "Cc1ccc(Cn2c(C)nc3c(c2=O)c2nc4ccccc4nc2n3Cc2ccco2)cc1", "viability": "83.3%"}, {"smiles": "Cn1nc(-c2ccccc2)c(-c2nc(-c3ccc(Cl)cc3)no2)c1Cl", "viability": "34.3% (active)"}, {"smiles": "CCCCNS(=O)(=O)c1ccc(S(=O)(=O)n2cnc3ccccc32)cc1", "viability": "88.8%"}, {"smiles": "O=C1C(Cl)=C(N2CCOCC2)C(=O)N1c1ccccc1", "viability": "86.6%"}, {"smiles": "CC(=NCc1ccco1)c1c(C(F)(F)F)[nH]n(-c2nc3ccccc3s2)c1=O", "viability": "63.2%"}]}]}
